The list is not random: actives were taken first. Their share in the collection is about 2.6%.
Mcl1-Noxa inh = disrupts binding of human Mcl-1 to Noxa peptide; Q07820; TR-FRET Mcl-1/Noxa peptide binding, 2 h; inhibition, % at 21.7 µM; 220,000 tested, 1.5% active;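 active means compounds that cut the protein-peptide binding signal by more than 50% relative to plate controls in a single-dose test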;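 further: His-tagged Mcl-1 with rhodamine Noxa BH3 peptide and terbium anti-His antibody; 0% = Mcl-1 plus Noxa peptide wells and 100% = peptide-only wells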
eIF4E 4G PPI = eIF4E/eIF4G interaction inhibition in translation initiation; P63073+Q04637; TR-FRET eIF4E-eIF4GI(517-606) binding, 2 h; inhibition, % at 21.7 µM; 220,000 tested, 0.37% active; AID 782;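 active means inhibition above about 30%, limit read from the data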;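 further: 0% = full FRET control wells and 100% = background wells lacking eIF4GI fragment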
Mcl1 Bid PPI = Mcl-1/Bid interaction inhibition. Q07820. TR-FRET Mcl-1/Bid-Dy647 peptide binding, 1536-well. inhibition, % at 21.7 µM. 220,000 tested, 0.97% active;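 active means compounds that cut the binding signal by more than half at the single screening dose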;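 further: His-tagged Mcl-1 with europium anti-His antibody binding Bid BH3 peptide; 0% = Mcl-1 plus peptide wells and 100% = peptide-only wells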
14-3-3 Bad inh = disrupts binding of bovine 14-3-3 zeta to phospho-Bad peptide. inhibition, % at 21.7 µM. TR-FRET 14-3-3zeta/Dy647-pBad peptide displacement, 1 h. 220,000 tested, 0.71% active;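 active means inhibition above about 70%, limit read from the data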;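 further: 0% = full 14-3-3 plus peptide FRET controls and 100% = background without 14-3-3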
Bim-Mcl-1 = inhibitors of Bim-Mcl-1 interaction, human. 190,000 tested, 0.1% active. Q07820. Bead-based flow cytometry, Bim peptide-Mcl-1 binding. inhibition, % at 10 µM; in the data active means inhibition above about 40%;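 further: 0% = no compound tracer wells and 100% = peptide blocker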
MCL1 BIM primary = MCL1-BIM-BH3 interaction inhibition (human) | GST-MCL1 / FITC-Bim-BH3 fluorescence polarization | inhibition, % at 10.9 µM | 320,000 tested, 0.68% active;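 active means inhibition above the mean inhibition of all tested compounds plus 3 SD, set per campaign, cut at about 40% in these data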;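 further: 0% = DMSO wells and 100% = unlabeled Bim-BH3 peptide control; higher means more loss of mP so more displacement of Bim peptide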
* marks the source's active call; other numbers are inactive results; / = no result given; + = active, no number; [ ] = remark or other dose.

SMILES | Mcl1-Noxa inh | eIF4E 4G PPI | Mcl1 Bid PPI | 14-3-3 Bad inh | Bim-Mcl-1 | MCL1 BIM primary
CN(C)C(CNC(=O)c1cccc(C(F)(F)F)c1)c1ccco1 (configuration not stated) | / | / | / | / | / | -3
COc1cc(OC)cc(C(=O)n2cnnc2N)c1 | 14 | -2 | -9 | -9 | -1 | 1
CCCCOc1nc2ccccc2nc1C(C#N)S(=O)(=O)c1ccccc1 (configuration not stated) | 19 | 4 | -24 | 72* | -4 | -1
O=C1CSC(=S)N1/N=C/c1cc(Br)ccc1O | / | / | / | / | / | 32
COc1cc(C)c(CNc2cccc(C)c2)cc1C | 22 | -6 | 29 | 73* | 1 | 1
O=C(N/N=C/c1ccncc1)c1cccc(N/N=C/c2ccncc2)c1 | 13 | -7 | -2 | 12 | 4 | -5
CC1(C)Oc2ccc(C(=O)N/N=C/c3ccc(O)cc3)cc2NC1=O | / | / | / | / | / | 2
COc1ccc(Cn2c(CCC(=O)NCc3ccco3)nc3cccnc32)cc1 | 65* | -2 | -44 | 0 | -3 | -3
O=C(CN1CCN(c2ccc(O)cc2)CC1)Nc1cc(S(=O)(=O)N2CCCCC2)ccc1Cl | 69* | 2 | -60 | -4 | 1 | 22
Nc1ccc2nc(-c3cccc(-c4nc5ccc(N)cc5[nH]4)c3)[nH]c2c1 | / | / | / | / | / | 31
NC(=S)N/N=C/c1coc2c(ccc3ccccc32)c1=O | -2 | 10 | 76* | 89*[fluorescence artefact?] | -4 | 5
COC(=O)/C=C/C(=O)N1CCN(c2ccccc2C)CC1 | 9 | 42*[fluorescence artefact?] | -18 | -32 | -5 | 9
CCCc1nc2oc3ccccc3c(=O)c2c(=O)n1-c1ccc(C)cc1 | 2 | -11 | 7 | 2 | / | 0
O=C(Nc1ccc(S(=O)(=O)Nc2nccs2)cc1)c1c(F)c(F)c(F)c(F)c1F | / | / | / | / | / | 8
COc1ccc(/[N+]([O-])=C/c2ccoc2)cc1 | / | / | / | / | / | 6
COC(=O)c1cc(CSc2nc3ccccc3c(=O)n2C)oc1C | / | / | / | / | / | 0
CC(=O)Nc1ccc(NC(=O)c2cc(=O)c3cc(C)cc(C)c3o2)cc1 | / | / | / | / | / | 3
Cc1cc(C)c2c(N)c(C(=O)c3ccc(Cl)cc3)sc2n1 | 12 | 3 | 18 | 15 | 0 | -11
Clc1ccc2c(N/N=C/c3ccccc3Br)ccnc2c1 | 58* | 6 | 63* | 56 | 0 | 8
COC(=O)c1ccc(OC(=O)CCN2C(=O)C3C4c5ccccc5C(c5ccccc54)C3C2=O)cc1 (configuration not stated) | 10 | -4 | 52* | 2 | -10 | 1
CC(C)c1ccc(S(=O)(=O)/N=C2/C=CC(=O)c3ccccc32)cc1 | 78* | 7 | 0 | 13 | 0 | /
CC1CC(C)CN(CCOc2ccc(Cl)cc2Cl)C1 (configuration not stated) | 28 | -4 | 25 | 72* | -5 | 3
CN1CCN(c2ccccc2NC(=O)c2ccc(-c3ccc(Cl)cc3Cl)o2)CC1 | 65* | 4 | -19 | -6 | 1 | -3
CCc1ccc(CCC(=O)Nc2sc3c(c2C#N)CCCC3)o1 | 10 | 3 | -58 | 0 | 5 | 9
Cc1cc(/C=C2\C(=N)N3N=C(c4ccco4)SC3=NC2=O)c(C)n1Cc1ccccc1 | 63* | -2 | -54 | -10 | / | 2
SMILES | Mcl1-Noxa inh | eIF4E 4G PPI | Mcl1 Bid PPI | 14-3-3 Bad inh | Bim-Mcl-1 | MCL1 BIM primary
Cc1noc(C)c1S(=O)(=O)N1CCCC1C(=O)O (configuration not stated) | / | / | / | / | / | 1
CN(C)C(=O)N1CCC(C(=O)NC2CCCCCCC2)CC1 | 4 | 3 | -12 | 17 | 67* | 6
COc1ccc(OCC(=O)NNC(=O)c2cccnc2)cc1 | -7 | 9 | -6 | 92* | 2 | 1
CN(C)CCCn1c2c(c(SCC(=O)Nc3ccc4c(c3)OCCO4)nc1=O)CCC2 | / | / | / | / | / | 1
COCC(=O)Oc1c(Sc2ccccc2[N+](=O)[O-])c(C)nn1C(C)(C)C | 27 | 41* | -6 | 42 | 1 | 7
Cc1ccc(C(=O)NCC(=O)OCC(=O)/C=C2\N(C)c3ccccc3C2(C)C)cc1C | 21 | 2 | 5 | 0 | -5 | -13
Cc1nc(CSc2nc3[nH]ncc3c(=O)n2-c2ccccc2)cs1 | 7 | 6 | 84* | -7 | -2 | -9
COc1cc2oc(-c3ccc(O)cc3)cc(=O)c2c(O)c1OC | 9 | 58* | -46 | -1 | / | 3
COc1ccc(-c2csc(NC(=S)NC(=O)/C=C/c3ccco3)n2)cc1Br | 66* | 11 | 8 | 17 | / | 4
COc1ccccc1C(NC(C)=O)c1cc(Cl)c2cccnc2c1O (configuration not stated) | / | / | / | / | / | -2
COCC(=O)Oc1c(S(=O)(=O)c2ccc(C)cc2)c(C)nn1C(C)(C)C | / | / | / | / | / | 1
CCOc1ccc(/C=N/NC(=O)c2cc(-c3ccco3)nc3ccccc23)cc1 | 45 | -9 | -19 | 4 | 0 | -2
CNc1nc(NC#N)nc(SC)n1 | -27 | -1 | 11 | 5 | / | 5
C=CCSc1nc2c(sc3nc(C)cc(C)c32)c(=O)[nH]1 | 57* | 2 | -5 | 16 | 1 | 13
CCC1CCC(NC(=O)Nc2cccc(OC)c2)CC1 (configuration not stated) | 9 | -2 | -8 | -3 | -2 | 6
CCCn1c(=O)c(C(=O)NNC(=O)c2ccccc2Cl)c(O)c2ccccc21 | / | / | / | / | / | 7
CC1CCc2nc3sc4c(c3c(N)c2C1)CCCC4 (configuration not stated) | 31 | -8 | -51 | 6 | -2 | 3
CC1OC(OCC2OC(Oc3c(-c4ccc(O)cc4)oc4cc(O)cc(O)c4c3=O)C(O)C(O)C2O)C(O)C(O)C1O (configuration not stated) | 54* | 6 | -7 | 35 | 0 | 14
COc1ccc(N=CC2=C(Nc3ccc(OC)cc3)c3c(C)nn(-c4ccccn4)c3CC2)cc1 | / | / | / | / | / | +
O=C(CCOc1ccccc1)N1CCN(c2ccc(O)cc2)CC1 | 26 | 5 | -45 | -6 | / | 10
COc1ccc(S(=O)(=O)C(C#N)c2nc3ccccc3nc2N2CCC(C)CC2)cc1 (configuration not stated) | / | / | / | / | / | 47*
Fc1ccccc1NC(=S)N1CCN(Cc2ccc3c(c2)OCO3)CC1 | 4 | 3 | 92* | -8 | 0 | 14
CCn1c(SCC(=O)Nc2ccc(F)cc2)nnc1C1CC1 | / | / | / | / | / | 3
CCOC(=O)c1c(NC(=O)c2cc(-c3ccc(O)cc3)on2)sc(C(C)=O)c1C | 84* | 31* | -16 | 65 | -8 | -2
c1ccc(Cn2nnc3c(NCc4ccc5c(c4)OCO5)nc(C4CC4)nc32)cc1 | -26 | -34 | 52* | 64 | 3 | 6
O=C(CCNS(=O)(=O)c1cccc2nsnc12)Nc1ccc2c(c1)OCCO2 | 21 | 0 | -6 | -4 | 0 | 3
CC1CCCC(NC(=O)COC(=O)c2ccc3ncsc3c2)C1C (configuration not stated) | / | / | / | / | / | 6
CCOC(=O)N1CCN(C(=O)C2CCN(Cc3ccc(O)c(OCC)c3)CC2)CC1 | 21 | 2 | 3 | 0 | 0 | -3
CCOc1ccc(NC(=O)CC2C(=O)N(c3ccc(OC)cc3)C(=S)N2Cc2ccccn2)cc1 (configuration not stated) | 10 | 3 | 82* | -14 | 0 | 1
